From article PMC5540273 (PLoS ONE, 2017)
“And” between values parts separate entries of the source, which are not always exact repeats. Equal values may be shown once. Read-outs that look alike come from different tables or passages of the source.

Columns and labels:
PAK6 = settings: n = 1
PAK7 = settings: n = 1
PCTK1 = tested on: T1, PCTK1; settings: concentration: 1 μM, replicates: in singlicate; n = 1
T1 construct: gene CDK16

PCTK2 = tested on: T2, PCTK2; settings: concentration: 1 μM, replicates: in singlicate; n = 1
T2 construct: gene CDK17

PCTK3 = tested on: T3, PCTK3; settings: n = 1
T3 construct: gene CDK18

PDGFRA = settings: n = 1
PDGFRB = settings: n = 1
PDPK1 = settings: n = 1
PFTAIRE2 = settings: n = 1
PFTK1 = tested on: T4, PFTK1; settings: n = 1
T4 construct: gene CDK14

[1] = concentration: 1 μM, replicates: in singlicate
[2] = concentration: 1 μM,replicates: in singlicate, 1 µM
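Also: KINOMEscan kinase panel screen.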

Structure (SMILES) | %Inh (PAK6; [1]) | %Inh (PAK7; [1]) | %Inh (PCTK1) | %Inh (PCTK2) | %Inh (PCTK3; [1]) | %Inh (PDGFRA; [1]) | %Inh (PDGFRB; [1]) | %Inh (PDPK1; [1]) | %Inh (PFTAIRE2; [1]) | %Inh (PFTK1; [1]) | %Inh (PAK6; [2]) | %Inh (PAK7; [2]) | %Inh (PCTK3; [2]) | %Inh (PDGFRA; [2]) | %Inh (PDGFRB; [2]) | %Inh (PDPK1; [2]) | %Inh (PFTAIRE2; [2]) | %Inh (PFTK1; [2])
Nc1nc(-c2nccs2)c(-c2ccnc3ccccc23)s1 [GW693542] | 9% | 0% | 8% | 0% | 5% | 0% | 1% | 0% | 13% | 17% | – | – | – | – | – | – | – | –
CN1C(=O)C(Nc2ccc(Cl)c(C(=O)O)c2)=C(c2ccc(Cl)cc2)C1=O [SB-404290] | 0% | 10% | 0% | 6% | 0% | 27% | 0% | 0% | 11% | 0% | – | – | – | – | – | – | – | –
Cn1ccc2ncnc(Oc3ccc(Nc4nc5ccccc5[nH]4)cc3)c21 | 9% | 0% | 0% | 0% | 12% | 8% | 0% | 19% | 7% | 0% | – | – | – | – | – | – | – | –
COC(=O)c1c(-c2ccccc2)c2cc(C(=O)O)ccc2c(=O)n1Cc1ccccc1 | 16% | 0% | 8% | 0% | 0% | 65% | 99.4% | 14% | 0% | 0% | – | – | – | – | – | – | – | –
COc1ccc(C2=C(Nc3cccc(C(=O)O)c3)C(=O)NC2=O)cc1 [SB-390765] | 0% | 0% | 1% | 8% | 0% | 30% | 0% | 21% | 24% | 6% | – | – | – | – | – | – | – | –
COc1ccc(Nc2nccc(-c3cccc(NC(=O)c4cc5cc(F)ccc5[nH]4)c3)n2)cc1 [GSK1229782] | 11% | 51% | 1% | 18% | 7% | 33% | 61% | 21% | 30% | 24% | – | – | – | – | – | – | – | –
O=S(=O)(c1ccc(-c2ccnc3[nH]ccc23)cc1)N1CCCC1 [GSK846226] | 20% | 15% | 7% | 0% | 0% | 0% | 24% | 0% | 24% | 27% | – | – | – | – | – | – | – | –
CCn1c(-c2cccnc2O)nc2cnccc21 [SB-736715] | 0% | 3% | 0% | 0% | 0% | 0% | 0% | 0% | 11% | 0% | – | – | – | – | – | – | – | –
CN(C)CCN(C)C(=O)c1cc(-c2ccncc2)c(-c2ccc(Cl)c(O)c2)o1.Cl.Cl [SB-710397] | 0% | 0% | 4% | 0% | 0% | 0% | 22% | 0% | 0% | 0% | – | – | – | – | – | – | – | –
Cc1csc(-c2nc(Nc3ccncc3)c3ccccc3n2)n1 [GW869640] | 0% | 8% | 20% | 0% | 12% | 36% | 0% | 0% | 21% | 5% | – | – | – | – | – | – | – | –
COc1cc2ncnc(Nc3ccc4nc(-c5ccccc5)[nH]c4c3)c2cc1OC.Cl [GW282450] | 11% | 12% | 0% | 0% | 1% | 0% | 28% | 0% | 8% | 19% | – | – | – | – | – | – | – | –
COc1cc(Nc2nccc(N3CCC(NC(=O)Nc4cc(C)ccc4C)C3)n2)cc(OC)c1OC (stereo not shown) [GSK1379762] | 0% | 0% | 9% | 24% | 33% | 8% | 42% | 11% | 24% | 21% | – | – | – | – | – | – | – | –
Cn1ccc2ncnc(Oc3cccc(C(=O)Nc4ccccc4)c3)c21 | 0% | 0% | 0% | 2% | 0% | 12% | 39% | 0% | 0% | 7% | – | – | – | – | – | – | – | –
O=C(Nc1n[nH]c2cc(-c3cccc(F)c3F)ccc12)C1CC1 [SB-733894] | 0% | 1% | 0% | 8% | 5% | 23% | 51% | 19% | 0% | 0% | – | – | – | – | – | – | – | –
Cl.Oc1ccc(-c2nc(-c3ccccc3)[nH]c2-c2ccncc2)cc1 [SB-428218] | 0% | 0% | 4% | 0% | 20% | 0% | 13% | 0% | 0% | 21% | – | – | – | – | – | – | – | –
O=C(Nc1n[nH]c2nc(-c3nccs3)c(Br)cc12)C1CCCC1 [SB-742609] | 0% | 0% | 48% | 47% | 50% | 0% | 27% | 0% | 7% | 26% | – | – | – | – | – | – | – | –

Structure (SMILES) | %Inh (PAK6; [1]) | %Inh (PAK7; [1]) | %Inh (PCTK1) | %Inh (PCTK2) | %Inh (PCTK3; [1]) | %Inh (PDGFRA; [1]) | %Inh (PDGFRB; [1]) | %Inh (PDPK1; [1]) | %Inh (PFTAIRE2; [1]) | %Inh (PFTK1; [1]) | %Inh (PAK6; [2]) | %Inh (PAK7; [2]) | %Inh (PCTK3; [2]) | %Inh (PDGFRA; [2]) | %Inh (PDGFRB; [2]) | %Inh (PDPK1; [2]) | %Inh (PFTAIRE2; [2]) | %Inh (PFTK1; [2])
COc1ccc2nc(-c3cccc(C)n3)nc(Nc3ccncc3)c2c1 [GSK204919] | 0% | 1% | 5% | 0% | 36% | 0% | 25% | 12% | 0% | 14% | – | – | – | – | – | – | – | –
COC(=O)c1c(-c2ccccc2)c2cc(OC)ccc2c(=O)n1Cc1ccccc1 | 3% | 5% | 0% | 4% | 9% | 70% | 99.5% | 0% | 10% | 6% | – | – | – | – | – | – | – | –
Clc1cc(Cl)cc(Nc2ccnc(Nc3cc(Cl)cc(Cl)c3)n2)c1 [GSK175726] | 9% | 10% | 0% | 19% | 0% | 14% | 21% | 19% | 2% | 0% | – | – | – | – | – | – | – | –
CSc1nn2c(=O)cc(N3CCOCC3)nc2n1Cc1cccc(C(F)(F)F)c1C [GSK2363608] | – | – | 2% | 0% | – | – | – | – | – | – | 12% and 0% | 1% and 0% | 0% and 5% | 15% and 0% | 12% and 8% | 7% and 0% | 23% and 6% | 21% and 6%
CC1=C(C(=O)Nc2cc3cn[nH]c3cc2F)C(c2ccc(C(F)(F)F)cc2)CC(=O)N1 (stereo not shown) [GSK429286] | 0% | 0% | 3% | 0% | 5% | 0% | 18% | 0% | 0% | 12% | – | – | – | – | – | – | – | –
Cc1c(O)cccc1Nc1ccnc2ccc(C(F)(F)F)cc12.Cl [GW466413] | 0% | 0% | 0% | 0% | 0% | 0% | 5% | 0% | 0% | 0% | – | – | – | – | – | – | – | –
Cc1cc(NCC(c2ccccc2)c2ccccc2)nc(NCc2ccc(C(F)(F)F)cc2)n1 [GW497681] | 0% | 0% | 0% | 13% | 35% | 0% | 21% | 0% | 13% | 18% | – | – | – | – | – | – | – | –
O=c1cc(N2CCOCC2)nc2n(Cc3cccc(Cl)c3Cl)ccn12 [GSK2286295] | 0% | 22% | 6% | 15% | 13% | 0% | 37% | 0% | 23% | 2% | – | – | – | – | – | – | – | –
Cc1cccc(-c2cc(Nc3ccncc3)c3ccccc3n2)n1 [GSK223675] | 0% | 0% | 13% | 7% | 0% | 2% | 23% | 0% | 27% | 16% | – | – | – | – | – | – | – | –
Cn1ccc2ncnc(Oc3ccc(NC(=O)Nc4ccccc4)cc3)c21 | 0% | 0% | 1% | 4% | 1% | 97.6% | 100% | 0% | 0% | 0% | – | – | – | – | – | – | – | –
CC(C)(C)c1ccc(C(=O)Nc2cn3cc(-c4cccnc4)ccc3n2)cc1 | 15% | 10% | 0% | 13% | 19% | 57% | 95.4% | 2% | 2% | 22% | – | – | – | – | – | – | – | –
Cl.O=C(Nc1cccc(-c2nn3ncccc3c2-c2ccnc(Nc3cccnc3)n2)c1)c1c(F)cccc1F [GSK312879] | 0% | 10% | 1% | 0% | 0% | 0% | 77% | 28% | 22% | 9% | – | – | – | – | – | – | – | –
O=C(O)COc1ncnc2cc(-c3ccc4[nH]ncc4c3)sc12 | 0% | 7% | 17% | 0% | 0% | 45% | 31% | 0% | 0% | 12% | – | – | – | – | – | – | – | –
Cc1nnc(-c2ccc3occ(-c4ccc(S(C)=O)cc4)c3c2)[nH]1 (stereo not shown) | 13% | 5% | 8% | 0% | 0% | 36% | 0% | 0% | 24% | 6% | – | – | – | – | – | – | – | –
COc1ccc(Nc2nccc(NCCNC(=O)Nc3ccccc3F)n2)cc1 [GSK1379901] | 0% | 0% | 4% | 0% | 0% | 0% | 70% | 0% | 3% | 26% | – | – | – | – | – | – | – | –
